According to PubChem BioAssay (NCATS):
Inconclusive results are not listed. Entries that show only a call come without a potency. A number with no mark means an inactive call. Calls of active or inactive are those of the source. The call rests on the fitted dose curve; in most records, active means well fitted curve in the direction sought with a large enough effect; inconclusive means small, poorly fitted or top-dose-only effect, or another doubt; inactive means no such curve, though single readings can be large; an effect the other way counts as inactive or inconclusive.

Tests used:
[1] = molecular target: Rap guanine nucleotide exchange factor 3 (Homo sapiens) (UniProt O95398); test: Confirmatory qHTS for antagonist of cAMP-regulated guanine nucleotide exchange factor 3 (EPAC1) (AID 1645880); details: EPAC1 Rap1B-BODIPY-GDP exchange, fluorescence; activity, negative = inhibition: at 115 µM (top of the series); further: nearly all actives have a fitted effect of over 55% in size; further: potency means the concentration at half of the fitted maximal effect
In short: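 Nucleotide exchange uses 100 nM EPAC1, 250 nM RAP1B-BODIPY-GDP and 50 uM GDP, with compounds in a concentration-titration series. After 5 min at room temperature, fluorescence (480 nm ex/540 nm em) is read every 5 min for 30 min. Data are normalized to control ATA and DMSO.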

[2] = molecular target: Rap guanine nucleotide exchange factor 3 (Homo sapiens) (UniProt O95398); test: Confirmatory qHTS for agonist of cAMP-regulated guanine nucleotide exchange factor 3 (EPAC1) (AID 1645881); further: nearly all actives have a fitted effect of over 75% in size; further: potency means the concentration at half of the fitted maximal effect;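 on activation: EPAC1 catalysed release of BODIPY-GDP from Rap1B seen as fluorescence loss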
[3] = molecular target: Rap guanine nucleotide exchange factor 4 (Homo sapiens) (UniProt Q8WZA2); test: Confirmatory qHTS for agonist of cAMP-regulated guanine nucleotide exchange factor 4 (EPAC2) (AID 1645884);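 further: nucleotide exchange releases bodipy-GDP from Rap1 and this lowers its fluorescence; nearly all actives have a fitted effect of over 65% in size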; further: potency means the concentration at half of the fitted maximal effect
[4] = molecular target: Rap guanine nucleotide exchange factor 4 (Homo sapiens) (UniProt Q8WZA2); test: Confirmatory qHTS for antagonist of cAMP-regulated guanine nucleotide exchange factor 4 (EPAC2) (AID 1645885); further: nearly all actives have a fitted effect of over 25% in size; further: potency means the concentration at half of the fitted maximal effect
[5] = molecular target: Rap guanine nucleotide exchange factor 3 (Homo sapiens) (UniProt O95398); test: Counterscreen qHTS for antagonist of cAMP-regulated guanine nucleotide exchange factor 3 (EPAC1) (AID 1645888);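 further: fluorescence loss as bound BODIPY-GDP is released from Rap1B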
In short: (§1)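 Rap1B-BODIPY-GDP 250 nM + GDP 50 uM; cpds 7-pt, final 9.74 nM–152 uM (activator mode) or from 7.32 nM upwards (inhibitor mode); RT; FI 480/540 nm at 5 and 30 min, then ± cAMP, reread.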

[6] = molecular target: Rap guanine nucleotide exchange factor 3 (Homo sapiens) (UniProt O95398); test: Counterscreen qHTS for agonist of cAMP-regulated guanine nucleotide exchange factor 3 (EPAC1) (AID 1645889); further: nearly all actives have a fitted effect of over 40% in size; further: potency means the concentration at half of the fitted maximal effect
In short: as §1

Chain of Rap guanine nucleotide exchange factor 4 (Homo sapiens) (Q8WZA2 whole entry, looked up): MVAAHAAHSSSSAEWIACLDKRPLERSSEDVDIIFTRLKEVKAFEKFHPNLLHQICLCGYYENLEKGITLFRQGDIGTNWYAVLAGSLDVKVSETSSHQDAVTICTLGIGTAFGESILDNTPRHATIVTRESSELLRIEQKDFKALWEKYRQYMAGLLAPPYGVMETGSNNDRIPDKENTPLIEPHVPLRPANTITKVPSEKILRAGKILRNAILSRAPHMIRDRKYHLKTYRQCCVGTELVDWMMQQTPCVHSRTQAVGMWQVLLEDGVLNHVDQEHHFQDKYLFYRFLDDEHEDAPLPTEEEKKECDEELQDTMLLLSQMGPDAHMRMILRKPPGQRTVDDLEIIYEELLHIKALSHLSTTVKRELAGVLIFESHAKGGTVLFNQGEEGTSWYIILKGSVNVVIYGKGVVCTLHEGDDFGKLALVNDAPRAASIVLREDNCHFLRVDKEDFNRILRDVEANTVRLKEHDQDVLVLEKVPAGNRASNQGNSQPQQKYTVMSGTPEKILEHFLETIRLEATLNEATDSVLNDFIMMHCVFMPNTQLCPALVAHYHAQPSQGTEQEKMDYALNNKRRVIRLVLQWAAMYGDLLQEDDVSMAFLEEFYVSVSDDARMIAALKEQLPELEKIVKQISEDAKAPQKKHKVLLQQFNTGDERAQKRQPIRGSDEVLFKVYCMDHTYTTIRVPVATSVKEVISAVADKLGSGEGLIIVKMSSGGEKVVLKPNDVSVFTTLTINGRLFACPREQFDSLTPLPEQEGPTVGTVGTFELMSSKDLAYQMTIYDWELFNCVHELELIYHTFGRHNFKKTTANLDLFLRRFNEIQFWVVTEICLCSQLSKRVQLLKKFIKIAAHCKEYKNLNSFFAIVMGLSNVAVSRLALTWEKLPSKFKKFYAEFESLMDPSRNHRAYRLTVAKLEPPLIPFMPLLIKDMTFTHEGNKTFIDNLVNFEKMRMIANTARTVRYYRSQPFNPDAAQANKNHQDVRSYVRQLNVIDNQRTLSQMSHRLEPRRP
Chain of Rap guanine nucleotide exchange factor 3 (Homo sapiens) (O95398 whole entry, looked up): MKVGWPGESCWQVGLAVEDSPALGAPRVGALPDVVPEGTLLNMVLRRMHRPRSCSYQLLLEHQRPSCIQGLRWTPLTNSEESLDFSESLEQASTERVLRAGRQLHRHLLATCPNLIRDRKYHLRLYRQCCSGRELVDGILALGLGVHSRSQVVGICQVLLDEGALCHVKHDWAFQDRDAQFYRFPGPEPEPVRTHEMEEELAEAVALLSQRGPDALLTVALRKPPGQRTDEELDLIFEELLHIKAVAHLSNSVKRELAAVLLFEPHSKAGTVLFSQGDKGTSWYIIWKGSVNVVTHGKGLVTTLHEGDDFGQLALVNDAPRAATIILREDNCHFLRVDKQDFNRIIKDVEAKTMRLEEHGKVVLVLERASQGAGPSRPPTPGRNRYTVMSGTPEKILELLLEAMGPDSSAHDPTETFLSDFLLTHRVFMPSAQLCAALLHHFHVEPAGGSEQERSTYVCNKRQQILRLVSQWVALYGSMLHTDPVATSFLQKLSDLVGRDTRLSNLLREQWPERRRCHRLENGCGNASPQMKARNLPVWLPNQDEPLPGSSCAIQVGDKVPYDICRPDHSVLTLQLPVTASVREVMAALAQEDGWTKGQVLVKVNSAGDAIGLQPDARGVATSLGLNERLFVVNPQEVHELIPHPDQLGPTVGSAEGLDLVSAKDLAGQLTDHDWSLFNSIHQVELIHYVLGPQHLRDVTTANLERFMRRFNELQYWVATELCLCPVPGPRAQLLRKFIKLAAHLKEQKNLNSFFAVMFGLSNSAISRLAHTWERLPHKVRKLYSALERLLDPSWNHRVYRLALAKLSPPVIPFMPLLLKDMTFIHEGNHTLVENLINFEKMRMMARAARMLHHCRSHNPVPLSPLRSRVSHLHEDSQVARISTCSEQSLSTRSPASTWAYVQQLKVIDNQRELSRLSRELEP

| SMILES | Potency [1] | Potency [2] | activation [3] | Potency [4] | activity change, negative = inhibition [5] | activation [6] | Potency [3] | outcome [4] | Potency [5] | Potency [6] |
| --- | --- | --- | --- | --- | --- | --- | --- | --- | --- | --- |
| Cc1ccc(S(=O)(=O)CCC(=O)Nc2sccc2C#N)cc1 | inactive | inactive | 6.67% [at 17.1 µM, percent relative to cAMP agonist control] | inactive | -10.4% [at 30.8 µM] | 34.4% [at 30.8 µM] |  |  |  |  |
| O=C(Nc1nc2ccc(Cl)cc2s1)C1CCCO1 (centres undefined) | inactive | inactive | 6.17% [at 17.1 µM, percent relative to cAMP agonist control] | inactive | 0.458% [at 30.8 µM] | 15.7% [at 30.8 µM] |  |  |  |  |
| O=C(CSC1=NCCS1)N1N=C(c2cccs2)CC1c1ccc(F)cc1 (centres undefined) | inactive | inactive | 6.13% [at 17.1 µM, percent relative to cAMP agonist control] | inactive | 4.6% [at 30.8 µM] | 21.2% [at 30.8 µM] |  |  |  |  |
| Cc1cc(C)cc(OCCSc2nc(-c3ccc(C(C)(C)C)cc3)nc3cc(=O)[nH]n23)c1 | 67.5 µM (active) | inactive |  |  |  |  | inactive | inactive [at 12.7 µM] | inactive | inactive |
| O=S(=O)(NCC1(N2CCOCC2)CCCCC1)c1ccc(Cl)cc1C(F)(F)F | inactive | inactive |  | inactive |  |  | inactive |  | inactive | inactive |
| Cc1cccc(C)c1Nc1nn2c(=O)c3cc4c(cc3nc2s1)OCO4 | inactive | inactive |  | inactive |  |  | inactive |  | inactive | inactive |
| CCC(C)(C)NC(=O)C(c1ccccn1)N(C(=O)c1csnn1)C1CCCCC1 (centres undefined) | inactive | inactive |  | inactive |  |  | inactive |  | inactive | inactive |
| COc1ccc(-c2nc(C)ncc2-c2ccccc2)c(O)c1 | inactive | inactive | -0.293% [at 17.1 µM, percent relative to cAMP agonist control] | inactive | -10.8% [at 30.8 µM] | -4.43% [at 30.8 µM] |  |  |  |  |
| C[C@H]1CN([C@@H](C)CO)C(=O)CCCn2cc(nn2)CO[C@@H]1CN(C)S(=O)(=O)c1ccc(-n2cccn2)cc1 | inactive | inactive |  | inactive |  |  | inactive |  | inactive | inactive |
| O=C(CSc1nccn1C1CCCC1)Nc1cc(C(F)(F)F)ccc1Cl | inactive | inactive |  | inactive |  |  | inactive |  | inactive | inactive |
| O=C1COc2ccc(C(=O)COC(=O)c3ccc([N+](=O)[O-])cc3Cl)cc2N1 | inactive | inactive |  | inactive |  |  | inactive |  | inactive | inactive |
| COCCn1c(-c2ccc(Br)cc2)csc1=Nc1cccnc1 | inactive | inactive |  | inactive |  |  | inactive |  | inactive | inactive |
| COc1ccc(/C=N/Nc2ncnc3sc(C)c(C)c23)cc1 | inactive | inactive |  | inactive |  |  | inactive |  | inactive | inactive |
| Cc1c(C(=O)N2CCC2)oc2ccc(Br)cc12 | inactive | inactive |  | 33.8 µM (active) |  |  | inactive |  | inactive | inactive |
| O=C(COC(=O)Cc1c(Cl)cccc1Cl)NCC1CCCO1 (centres undefined) | inactive | inactive |  | 75.7 µM (active) |  |  | inactive |  | inactive | inactive |
| Cc1cc(-c2nn(-c3ccccc3F)cc2CN2CCCC(O)C2)c(C)s1 (centres undefined) | inactive | inactive | 2.57% [at 17.1 µM, percent relative to cAMP agonist control] | inactive | -17.9% [at 30.8 µM] | 23.9% [at 30.8 µM] |  |  |  |  |
| Cc1cccc(C)c1OC(=O)c1ccccc1 | inactive | inactive | 9.32% [at 17.1 µM, percent relative to cAMP agonist control] | inactive | 6.4% [at 30.8 µM] | 6.89% [at 30.8 µM] |  |  |  |  |
| COc1ccc(CNC(=S)N/N=C/c2ccc(OC)c(OC)c2)cc1 | inactive | inactive |  | 67.5 µM (active) |  |  | inactive |  | inactive | inactive |
| CN(C(=O)CSc1nc2[nH]ncc2c(=O)[nH]1)c1ccccc1 | inactive | inactive | 1.67% [at 17.1 µM, percent relative to cAMP agonist control] | inactive | -21.3% [at 30.8 µM] | -11.1% [at 30.8 µM] |  |  |  |  |
| Cc1cc2oc(=O)cc(CN3CCCC3)c2cc1Cl | inactive | inactive | -3.71% [at 17.1 µM, percent relative to cAMP agonist control] | inactive | 3.14% [at 30.8 µM] | 28.8% [at 30.8 µM] |  |  |  |  |

| SMILES | Potency [1] | Potency [2] | activation [3] | Potency [4] | activity change, negative = inhibition [5] | activation [6] | Potency [3] | outcome [4] | Potency [5] | Potency [6] |
| --- | --- | --- | --- | --- | --- | --- | --- | --- | --- | --- |
| Cc1ccc(C(=O)/C=C/c2cc(Br)cc(Br)c2O)o1 | 26.9 µM (active) | inactive |  | inactive |  |  | inactive |  | inactive | inactive |
| COc1ccc(-n2ccn(Cc3ccc(C)cc3)c(=O)c2=O)cc1OC | inactive | inactive |  | inactive |  |  | inactive |  | inactive | inactive |
| CCOC(=O)C1(c2ccccc2)SC(C(=O)OCC)(c2ccccc2)S1 (centres undefined) | inactive | inactive |  | 53.6 µM (active) |  |  | inactive |  | inactive | inactive |
| Cc1ccc(S(=O)(=O)Nc2ccc3cc([N+](=O)[O-])ccc3c2[N+](=O)[O-])cc1 | 21.3 µM (active) | inactive |  | inactive |  |  | inactive |  | inactive | inactive |
| COc1cnc(-c2ccccc2)c(-c2ccccc2)n1 | inactive | inactive | 7.78% [at 17.1 µM, percent relative to cAMP agonist control] | inactive | -6.36% [at 30.8 µM] | -4.28% [at 30.8 µM] |  |  |  |  |
| Cc1ccc(/C(O)=C2/C(=O)C(=O)OC2c2ccc(Cl)cc2)cc1 (centres undefined) | 39.8 µM (active) | inactive | 1.22% [at 17.1 µM, percent relative to cAMP agonist control] | inactive | -12.7% [at 30.8 µM] | 5.06% [at 30.8 µM] |  |  |  |  |
| NC(=O)c1ccsc1NC(=O)CS(=O)(=O)c1ccc(F)cc1 | inactive | inactive |  | inactive |  |  | inactive |  | inactive | inactive |
| CC(C)Oc1nc(-c2ccccc2Cl)nc2ccccc12 | inactive | inactive |  | inactive |  |  | inactive |  | inactive | inactive |
| Cn1cc([C@]2(O)C(=O)Nc3c(F)cccc32)c2ccccc21 | inactive | inactive |  | inactive |  |  | inactive |  | inactive | inactive |
| O=C(CN(Cc1ccco1)C(=O)c1ccc(Cl)cc1)Nc1c(Cl)cc(Cl)cc1Cl | inactive | inactive |  | inactive |  |  | inactive |  | inactive | inactive |
| CCC(C)Sc1nc2c(c(=O)[nH]c(=O)n2C)n1CC(O)COc1cccc2ccccc12 (centres undefined) | inactive | inactive |  | inactive |  |  | inactive |  | inactive | inactive |
| CC1CCc2c(sc3nc(SCC(=O)O)n(-c4ccccc4)c(=O)c23)C1 (centres undefined) | inactive | inactive | -2.98% [at 17.1 µM, percent relative to cAMP agonist control] | inactive | -13.5% [at 30.8 µM] | 5.5% [at 30.8 µM] |  |  |  |  |
| c1cncc(-c2nc(NCCCN3CCOCC3)c3c4c(sc3n2)CCC4)c1 | inactive | inactive |  | inactive |  |  | inactive |  | inactive | inactive |
| CC1=NOC(=O)/C1=C\c1ccc(-c2ccc(Br)cc2)o1 | 25.1 µM (active) | inactive | -0.7% [at 17.1 µM, percent relative to cAMP agonist control] | inactive | -10.2% [at 30.8 µM] | 11.6% [at 30.8 µM] |  |  |  |  |
| O=S(=O)(Nc1cc2nc3ccccc3nc2n1Cc1ccccc1)c1ccc(Cl)cc1 | 9.53 µM (active) | inactive |  | 37.9 µM (active) |  |  | inactive |  | inactive | inactive |
| CCCCNC(=O)c1cc(-c2ccc3c(c2)OCO3)on1 | inactive | inactive |  | inactive |  |  | inactive |  | inactive | inactive |
| CN(Cc1ccccc1)C(=O)C1CCCN(Cc2cccc(Cl)c2)C1 (centres undefined) | inactive | inactive |  | inactive |  |  | inactive |  | inactive | inactive |
| COC(=O)c1cc(NC(=O)CC2SCCNC2=O)cc(C(=O)OC)c1 (centres undefined) | inactive | inactive | 4.81% [at 17.1 µM, percent relative to cAMP agonist control] | inactive | 6.38% [at 30.8 µM] | 0.776% [at 30.8 µM] |  |  |  |  |
| CCN(CC)c1ccc2cc(C(C)=O)c(=O)oc2c1 | inactive | 89.1 µM (active) |  | inactive |  |  | 100 µM (active) |  | inactive | 50.1 µM (active) |
